Rows were chosen to be rich in hits. Some 3.9% of all compounds tested hit in one or more screens of this group.
KKLEB tox – cytotoxicity in KKLEB CF airway cells, primary screen, cytotoxicity control for CF NF-kB inhibitor project, cell-based, uHTS, fluorescence assay plates | KKLEB CF airway cells viability, ATPlite luminescence, overnight; hits give low values; cells stimulated with P. aeruginosa culture filtrate | activity change (cytotoxicity), % at 5 µM | actives 0.36% (n = 360,000) | AID 602141, 2011;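 active means corrected activity change at or below -50% at 5 µM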
TROY signal inh – inhibitors of TROY-driven NF-kB signaling, primary screen, Q293 LMP1-TROYcd cells, NF-kB luciferase, uHTS. Q293 LMP1-TROYcd NF-kB luciferase reporter, 4 h. inhibition, % at 10 µM. actives 0.98% (n = 360,000). AID 1347056, 2019;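 active means compounds whose plate-normalised and pattern-corrected inhibition of the luciferase reporter signal at the single screening dose is 50% or more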
TWEAK-Fn14 inh – inhibitors of TWEAK-Fn14 signaling, primary screen, luciferase reporter cells, uHTS; AID 1159606, 2016; actives 2% (n = 360,000); inhibition, % at 10 µM; TWEAK-stimulated Fn14 reporter cells, luciferase luminescence, 8 h; in the data active means inhibition above about 50%
Peg3 prom inh – Peg3 promoter-driven luciferase inhibitors, primary screen, cell-based, HeLa, luciferase luminescence | HeLa PEG-Prom luciferase reporter, overnight | inhibition, % at 20 µM | actives 1.7% (n = 360,000);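 active means inhibition of at least 50% at 20 µM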
HIF-2a block – HIF-2a reporter inhibitors, primary screen, luminescence, 786-0 RCC cells; inhibition, % at 18.8 µM; AID 624352, 2012; 786-0 RCC cells HIF-2a reporter, luciferase luminescence, overnight; actives 0.72% (n = 360,000);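 active means inhibition of the luminescence signal of 40% or more relative to plate controls, in a single-dose primary screen at 18.75 µM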
CF NFkB block – inhibitors of PAF-induced NF-kB signaling, primary screen, cell-based, GFP fluorescence, uHTS | KKLEB NF-kB-GFP reporter, GFP fluorescence overnight | inhibition, % at 5 µM | actives 0.86% (n = 360,000);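 active means at least 50% inhibition at 5 µM, scaled per plate between neutral and stimulator controls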;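 further: PAF is a Pseudomonas aeruginosa culture filtrate used as stimulus; plate controls were PAF-stimulated DMSO wells for no effect and unstimulated DMSO wells for full effect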
* = called active by the depositor; . = no result shown.

SMILES	KKLEB tox	TROY signal inh	TWEAK-Fn14 inh	Peg3 prom inh	HIF-2a block	CF NFkB block
O=c1c2ccccc2nc(-c2ccc(-c3ccccc3)cc2)n1-c1ccncc1	-10	-40	-3	-99	-98	5
CCOC(=O)[C@]12Cc3cc(Cl)ccc3[C@H]1N(C1CCCCC1)C(=O)c1cc(OC)ccc12	.	63*	102*	.	89*	.
O=C(CF)NC(NC(=S)Nc1cccc([N+](=O)[O-])c1)C(Cl)(Cl)Cl (stereo not drawn)	-3	13	5	43	17	20
CCc1ccc(N2C(=O)NC(=O)/C(=C\C=C\c3ccco3)C2=O)cc1	4	5	5	91*	24	45
CN(CC1COc2ccccc2O1)c1nc(-c2cccnc2)nc2ccccc12 (stereo not drawn)	1	21	32	51*	16	1
CC1(C)CC(=O)C(C=NCCN2CCN(C(=O)Cc3ccc(F)cc3)CC2)=C(O)C1	-3	13	-9	-5	3	7
Nc1cc(Cl)cc(Cl)c1	16	6	14	3	6	-9
Cc1cc2c(C(C)C)c(O)c(O)c(C=O)c2c(O)c1-c1c(C)cc2c(C(C)C)c(O)c(O)c(C=O)c2c1O	-53*	66*	102*	94*	89*	62*
Cc1cccc(CCNCc2cc3cccc(C)c3[nH]c2=O)c1	-9	1	10	7	19	-16
CC1CN=C(Nc2ccccc2)S1 (stereo not drawn)	10	5	-8	0	-8	10
Cc1ccccc1-n1c(C)nc2ccsc2c1=O	-3	2	55*	3	7	-2
O=C1C(=O)c2ccccc2-c2ccccc21	5	83*	107*	101*	98*	83*
COc1ccc2c(c1)/C(=C/c1cnc[nH]1)C(=O)N2	-21	21	11	100*	-102	54*
O=P1(NCc2ccco2)COc2ccccc2OC1	0	11	-10	1	19	-9
C[C@]12CCC3C(CC[C@H]4C[C@@H](O)CC[C@]34C)C1C[C@@H](N)[C@@H]2O (stereo partly drawn)	10	5	-28	-9	29	-19
COc1ccc(-n2c(/C=C/c3ccc(O)c(O)c3)nc3ccccc3c2=O)cc1	-11	-5	17	55*	18	-30
CCOc1ccc2nc(N3CCC(C(=O)N4CCC5(CC4)OCCO5)CC3)sc2c1	-14	-46	10	-110	-149	-3
Cc1cccc(C)c1-n1nnnc1C(c1ccccc1)N1CCC2(CC1)C(=O)NCN2c1ccccc1 (stereo not drawn)	-46	-12	-24	46	-8	40
CCCN1CCC2(CC1)NC(CO)(CO)CO2	10	.	82*	9	16	-9
COc1ccccc1CNCCc1cccc(Cl)c1	0	-7	-5	-11	0	15
CC(=O)O[C@H]1CC[C@]2(C)C3CC[C@@]4(C)C(C[C@@H](O)[C@@H]4O)C3[C@@H](OC(C)=O)C[C@H]2C1 (stereo partly drawn)	2	3	-25	-5	11	-32
O=C1NCN(c2ccccc2)C12CCN(C(c1ccnc3ccccc13)c1nnnn1-c1ccc3c(c1)OCCO3)CC2 (stereo not drawn)	-7	9	41	41	5	12
CN(C)C(=O)Oc1ccc(OCc2nc3ccccc3[nH]2)cc1	9	24	68*	17	10	-10
COc1ccc2[nH]c(C)c(CCNCc3cc(OC)c4c(c3)OCO4)c2c1	0	64*	20	4	8	4
Cc1ccc(N2C(=O)NC(=O)/C(=C/c3ccoc3)C2=O)cc1	2	-4	11	5	25	2
SMILES	KKLEB tox	TROY signal inh	TWEAK-Fn14 inh	Peg3 prom inh	HIF-2a block	CF NFkB block
CNC(=O)N(C)c1ccc(C(O)(C(=O)OC)C(F)(F)F)cc1 (stereo not drawn)	3	-4	4	16	11	-4
Cc1ccc(C)c(NC(=S)NCCc2cnc[nH]2)c1	2	-5	-15	-3	15	-18
Cc1cc(C(=O)CS(=O)(=O)c2ccccc2)cc(C)c1OC(=O)N(C)C	-11	60*	30	-185	-179	15
COC1CCC(OC2CC(C3(C)CCC4(CC(O)C(C)C(C(C)/C=C(\C)C(=O)C(C)CC(C)C(=O)O)O4)O3)OC3(OC(C4OC(O)(CO)C(C)CC4C)CC3C)C2C)OC1C (stereo not drawn)	-75*	55*	50*	98*	74*	82*
CC(=O)O[C@@H]1CC[C@]2(C)C3CC[C@]4(C)C(=O)[C@H](O)CC4C3[C@@H](OC(C)=O)C[C@H]2C1 (stereo partly drawn)	20	30	53*	9	19	-11
Brc1ccc2c(c1)C(OC1CN3CCC1CC3)c1ccccc1CS2 (stereo not drawn)	-24	-22	0	110*	21	20
Cn1cccc1/C=C1\C(=O)NC(=O)N(Cc2ccco2)C1=O	-10	2	23	22	14	19
CCCCn1c(NC(=O)c2ccco2)c(C(=O)OCC)c2nc3ccccc3nc21	-1	52*	48	4	0	14
CC1CN=C(Nc2cccc3ccccc23)S1 (stereo not drawn)	-10	53*	44	-52	-61	-6
COc1cc([N+](=O)[O-])c2nc(C)ccc2c1[N+](=O)[O-]	-22	4	25	7	-10	26
Cc1cccc(C)c1-n1nnnc1C(C1CC1)N1CCC2(CC1)C(=O)NCN2c1ccccc1 (stereo not drawn)	-4	75*	37	30	5	4
Clc1ccc(C(c2ccc(Cl)cc2)n2cc[n+](CC(OCc3ccc(Cl)cc3Cl)c3ccc(Cl)cc3Cl)c2)cc1 (stereo not drawn)	8	80*	77*	102*	97*	56*
